High-throughput results (PubChem BioAssay)
CYP2C9 activ = activators of human CYP2C9. P11712. recombinant CYP2C9, luciferin-H conversion, luminescence; active compounds read high; factor 1 = untreated enzyme, 0 = blocked. activation factor at 5 µM. actives 1.4% (n = 96,000). AID 1024;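 active means activation factor of 2 or more for CYP2C9 at a 5 µM dose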
PostGolgi ctrl = inhibits growth of the yeast control strain; efflux-deficient yeast background strain, growth absorbance A615, 16 h; inhibition, % at 10 µM; actives 5% (n = 98,000)
PostGolgi yeast = growth inhibition of a yeast mutant, post-Golgi transport screen; inhibition, % at 10 µM; actives 0.9% (n = 98,000); AID 739; post-Golgi transport phenotypic cell assay;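 further: yeast cells grown in 1536-well plates; yeast grown about 18 h at 30C before absorbance read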
CYP2C19 activ = activators of human cytochrome P450 2C19 | activation factor at 5 µM | recombinant CYP2C19, luciferin-H EGE luminescence; active compounds read high; 0 = fully inhibited enzyme, 1 = untreated enzyme | AID 1025 | 96,000 tested, under 10 active | P33261;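 active means activation factor of at least 2 at 5 µM in the primary screen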
Target sequence (P33261 whole entry, looked up): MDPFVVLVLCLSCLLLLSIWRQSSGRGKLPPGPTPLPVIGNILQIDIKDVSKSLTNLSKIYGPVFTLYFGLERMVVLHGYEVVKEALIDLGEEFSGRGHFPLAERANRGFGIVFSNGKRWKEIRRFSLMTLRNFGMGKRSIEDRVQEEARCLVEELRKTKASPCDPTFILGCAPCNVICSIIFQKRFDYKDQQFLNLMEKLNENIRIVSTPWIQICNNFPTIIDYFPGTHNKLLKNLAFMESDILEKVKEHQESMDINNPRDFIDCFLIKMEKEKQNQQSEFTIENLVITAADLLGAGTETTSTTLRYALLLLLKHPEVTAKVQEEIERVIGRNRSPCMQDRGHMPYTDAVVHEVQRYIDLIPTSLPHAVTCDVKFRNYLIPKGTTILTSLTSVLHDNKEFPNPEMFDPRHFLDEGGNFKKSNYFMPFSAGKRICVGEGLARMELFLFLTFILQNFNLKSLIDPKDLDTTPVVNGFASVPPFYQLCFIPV
CYP2C19 inhib = human CYP2C19 inhibition; AID 778; P33261; actives 21% (n = 96,000); inhibition, % at 5 µM; CYP2C19 Supersomes, luciferin-H EGE luminescence, 30 min;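 active means CYP2C19 inhibition above a set limit at 5 µM in the primary screen, cut at about 50% in these data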
CYP2C9 inhib = human CYP2C9 inhibition. P11712. CYP2C9 Supersomes, luciferin-H conversion, luminescence. inhibition, % at 5 µM. actives 20% (n = 96,000). AID 777;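 active means blocking of liver enzyme CYP2C9 beyond about 50% at 5 µM, limit read from the data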
Each line names hits and unclear results; the compound was inactive in the other large screens. A selection: hits, their analogues and other compounds. The true share with any hit is near 32%. Unless noted, no stated cut-off is given here; in the data, active means inhibition above about 30%; inactive means the rest.

N#Cc1nc(-c2cccs2)oc1NCCc1ccccc1	PostGolgi ctrl 34.5, CYP2C9 inhib 67.8
COc1cc(OC)cc(C(=O)NC2CCN(Cc3nnnn3Cc3cccs3)CC2)c1	none
Cc1nn(C)c(C)c1NC(=O)CN1CCC(O)(c2ccc3c(c2)OCO3)CC1	none
COc1ccc(-c2nnc3n2N=C(C)CS3)cc1OC	none
O=c1[nH]cnc2scc(-c3cccs3)c12	none (no result: CYP2C9 activ, CYP2C19 activ, CYP2C19 inhib, CYP2C9 inhib)
Cc1ccc(-c2nnn(CCC(=O)NC3CCCC3)n2)cc1	CYP2C9 inhib 76.2
Cc1ccc(NC(=O)CC(O)(C(F)(F)F)C(F)(F)F)c(Br)c1	CYP2C19 inhib 87, CYP2C9 inhib 86
O=c1c2c3c(sc2nc2sc(C4CC4)nn12)CCCC3	none
CCn1c2ccccc2c2cc(NS(=O)(=O)c3ccccc3C)ccc21	CYP2C19 inhib 66, CYP2C9 inhib 81
N=C1C(c2nc3ccccc3[nH]2)=C(O)CN1c1ccccc1	none
COc1ccc(NC(=O)CCC(=O)Nc2nnc(C(F)(F)F)s2)c(OC)c1	CYP2C9 inhib 65
O=S(=O)(NCc1cccnc1)c1cc(Cl)ccc1Cl	none
O=C(CCN1C(=O)c2ccccc2C1=O)Nc1ccccc1C(=O)N1CCOCC1	none
O=C(OCCN1CCN(c2ncc(C(F)(F)F)cc2Cl)CC1)c1ccc(F)cc1	CYP2C9 inhib 69.2
CS(=O)(=O)N(CC(=O)Nc1ccc2c(c1)OCCO2)c1ccc2c(c1)OCO2	CYP2C19 inhib 87.8, CYP2C9 inhib 57.6
Cc1ccc(OCC(=O)Nc2cccc(-c3nnc(-c4ccccc4)o3)c2)cc1	none (no result: CYP2C9 activ, CYP2C19 activ, CYP2C19 inhib, CYP2C9 inhib)
O=C(COC(=O)c1ccc(Cl)c(S(=O)(=O)N2CCCC2)c1)NC1CCCC1	CYP2C19 inhib 65
N#CC1=C2SCN(Cc3ccccc3)CN2C(=O)CC1c1ccc2c(c1)OCO2 (configuration not stated)	CYP2C19 inhib 54, CYP2C9 inhib 59
O=C(Nc1ccc2nc(C3CC3)n(Cc3ccc(F)cc3)c(=O)c2c1)c1ccco1	CYP2C19 inhib 56, CYP2C9 inhib 67
O=C1CC(c2ccc(S(=O)(=O)N3CCN(c4ccccc4)CC3)cc2)CN1 (configuration not stated)	none
COc1cccc(C(=O)Nc2ccc(NC(=O)C3CC3)cn2)c1	none
COC(=O)c1cn(NC(=O)c2cc(OC)cc(OC)c2)c(=O)c2ccccc12	CYP2C9 inhib 78
CC(=O)COc1ncn(-c2ccccc2)n1	none
O=C(Nc1ccc(Cl)cc1)NC1CCCCC1	none
O=C(Nc1cccc(-c2nnc(-c3ccccc3)o2)c1)c1ccco1	none (no result: PostGolgi ctrl, PostGolgi yeast)
COc1ccc(C(=O)N=c2nc3ccccn3s2)cc1	CYP2C19 inhib 64.6
Cc1ccc(C2=N/C(=C\c3cccs3)C(=O)N2Nc2ccccc2)cc1	PostGolgi ctrl 31.9
COc1cc(-c2c(C#N)c(N)nc(SCc3ccncc3)c2C#N)cc(OC)c1OC	CYP2C19 inhib 100, CYP2C9 inhib 100
CCCCN1C(=O)C(NC(=O)c2cccnc2)(C(F)(F)F)C2=C1CC(C)(C)CC2=O (configuration not stated)	none
Cc1nc2ccccc2c(=O)n1/N=C/c1ccc(O)cc1	none
Cc1ccc(C2(C(F)(F)F)NC(=O)N3CCN=C3S2)cc1 (configuration not stated)	CYP2C19 inhib 76
CC1CCC2(CC1)Nc1ccccc1C(=O)N2c1ccccc1 (configuration not stated)	none
CCOC(=O)Cc1cn2c(=O)cc(CSCC(=O)Nc3ccc(C)c(C)c3)nc2s1	CYP2C9 inhib 74.3
N#C/C(=N\Nc1cccc(Cl)c1)C(=O)c1ccccc1	PostGolgi ctrl 84.1, CYP2C9 inhib 63.0
O=C(COc1cccc(NC(=O)c2ccco2)c1)c1ccc(F)cc1	none
O=C(CCC(=O)N1CCOCC1)Nc1nnc(C2CCCCC2)s1	none
COc1c(C)cccc1C(=O)Nc1ccc(N2CCN(S(C)(=O)=O)CC2)cc1	none
CCCNS(=O)(=O)c1ccc(OC)c(Cl)c1Cl	CYP2C19 inhib 52.6
CC1(C)C=C(c2ccc(O)cc2)CC(C)(C)N1	none
CCOC(=O)CSc1nnc(-c2ccccc2NC(=O)c2ccccc2)o1	none
Oc1ccccc1N=Nc1nc(-c2ccccc2)c(-c2ccccc2)[nH]1	CYP2C9 inhib 54.4
N/C(=N\OS(=O)(=O)c1ccc2ccccc2c1)c1ccncc1	CYP2C9 inhib 68.1
Cc1nc(-c2ccccc2)sc1-c1nc(-c2cccs2)ncc1S(=O)(=O)c1ccccc1	CYP2C9 inhib 62
COC(=O)CSc1nnc(CNC(=O)c2ccccc2OC)n1-c1ccc(OC)cc1	none
Cc1ccc(CNC(=O)c2ccc(C#CC(C)(C)O)s2)cc1	none
Clc1cccc(CSc2nnc([C@@H]3CCCN3)o2)c1	CYP2C19 inhib 94
CCCC(c1nnnn1CC(=O)OCC)N(Cc1cc2c(C)cc(C)cc2[nH]c1=O)C1CCCC1 (configuration not stated)	none
Cc1cc(C)nc(NC(=NCCc2c[nH]c3ccccc23)NC(=O)c2ccco2)n1	PostGolgi ctrl 41.8, CYP2C19 inhib 96.4, CYP2C9 inhib 99.1
Fc1ccc(Oc2cc(N3CCOCC3)nc(-c3ccccc3)n2)c(F)c1	none
CCOC(=O)C1CCCN(c2cc(C)nc3cc(-c4ccc(F)cc4)nn23)C1 (configuration not stated)	PostGolgi ctrl 42.4, CYP2C9 inhib 66.9
Cc1cc(C)n2nc(SCc3nnc(SCc4ccccc4C)s3)nc2n1	CYP2C19 inhib 77
O/N=C\c1cccn1-c1ccc(Br)cc1	CYP2C19 inhib 68
CCn1c(-c2cccnc2Cl)nc2cc(Cl)c(Cl)cc21	CYP2C9 inhib 67
CC1Sc2ccccc2N(CC(=O)N(C(C)C)C(C)C)C1=O (configuration not stated)	none
CCc1nnc(NC(=O)CSc2nnc(-c3cc4ccccc4cc3O)n2CCOC)s1	CYP2C9 inhib 53.7
CCOC(=O)c1cc2sccc2n1CC(=O)O	none
Cc1cc(C)n(C(=O)c2ccc(NC(=O)C3CC3)cc2)n1	CYP2C9 activ 2.2
O=C(Cn1nc(-c2ccc(Cl)cc2)ccc1=O)N1CCN(c2ccccc2)CC1	CYP2C9 inhib 52
Cc1csc(NC(=O)CSc2nnc(-c3ccoc3C)n2Cc2ccco2)n1	CYP2C19 inhib 85, CYP2C9 inhib 88
CC1=CC(C)(C)N2C(=O)C3(C(C#N)=C(N)Oc4cc(C)oc(=O)c43)c3cccc1c32 (configuration not stated)	none
